These results are taken from PubChem BioAssay (NCI).

Structures are written as SMILES. Compounds without any hit were thinned out: in the full panel of roughly 83,000, 20% have a hit.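 Cell lines were cultured in 96-well plates, exposed to a single compound concentration, and assessed for percent growth 48 hours later.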 Values without a mark were called inactive. Calls of active or inactive are those of the source. How the source made its calls: active means growth percent below 10; inactive means the rest.

Some test systems named below: NCI-H23 lung; NCI-H226 lung; NCI-H322M lung; HOP-62 NSCLC; NCI-H460 lung; HOP-92 NSCLC; NCI-H522 lung; A549/ATCC NSCLC; 786-0 renal; COLO 205 colon; DU-145 prostate; K-562 leukemia; MALME-3M melanoma; MDA-MB-231 breast; RXF 393 renal; SF-268 CNS; SF-295 CNS; SF-539 CNS; UACC-257 melanoma; M14 melanoma.
Test in all cases: NCI-60 one-dose screen, 48 h (100 = growth as untreated, 0 = no growth, -100 = all killed)
What all share (details): 10 µM unless noted

On to `O=C(Nc1ccc(Cl)cc1)Nc1ccc(Cl)c(C(F)(F)F)c1`, for which the growth in the assay on NCI-H23 lung was -15.5% (active); in the assay on NCI-H226 lung, 2.69% (active); in the assay with NCI-H322M lung, 17.1%; with HOP-62 NSCLC, 11.3%; in the assay on NCI-H460 lung, 0.218% (active); in the assay on HOP-92 NSCLC, -14.8% (active). Besides, the growth is 3.9% (active) with NCI-H522 lung; 13.3% with A549/ATCC NSCLC; 15.1% in the assay with 786-0 renal; -73.8% (active) with COLO 205 colon; 20.2% with DU-145 prostate; -10.2% (active) with K-562 leukemia. Besides, the growth was -30.7% (active) in the assay with MALME-3M melanoma; -4.47% (active) in the assay on MDA-MB-231 breast; 33.6% in the assay with RXF 393 renal; 21.3% with SF-268 CNS; -28.2% (active) in the assay with SF-295 CNS; 4.38% (active) in the assay on SF-539 CNS. Also, the growth was 2.84% (active) in the assay on UACC-257 melanoma and 11.8% in the assay on M14 melanoma.
`COc1cc(Cn2ncc3ccc(NC(=O)c4cc5ccccc5oc4=N)cc32)cc(OC)c1OC`: the growth with NCI-H23 lung was 80.8%; in the assay with NCI-H226 lung, 88.6%; in the assay on NCI-H322M lung it was 89.6%; in the assay with HOP-62 NSCLC, 64.9%; with NCI-H460 lung, 91%; in the assay on HOP-92 NSCLC, 71.9%. Also, the growth was 20.3% in the assay with NCI-H522 lung; 50.7% with A549/ATCC NSCLC; 68% in the assay on 786-0 renal; 55.1% in the assay with COLO 205 colon; 88.5% with DU-145 prostate; 16.3% with K-562 leukemia. For the same molecule, the growth is 54% in the assay on MALME-3M melanoma; 54.4% in the assay with MDA-MB-231 breast; 73.3% with RXF 393 renal; 85.8% in the assay on SF-268 CNS; 63.6% in the assay with SF-295 CNS; 29.5% with SF-539 CNS. In addition, the growth in the assay on UACC-257 melanoma is 98.8%; in the assay on M14 melanoma it was 29.5%.
With `CCCCCCCCCCN(CCCCCCCCCC)CC(=O)c1ccc2cc(Br)c3ccccc3c2c1`, the growth with NCI-H23 lung was 47.4%; in the assay with NCI-H226 lung it was 99.4%; with NCI-H322M lung it was 65.7%; with HOP-62 NSCLC, 96.4%; in the assay on NCI-H460 lung, -65.9% (active); in the assay with HOP-92 NSCLC it was -77% (active). Moreover, the growth is 63.4% in the assay with NCI-H522 lung; 82.3% in the assay with A549/ATCC NSCLC; 54.1% in the assay with 786-0 renal; 104% with COLO 205 colon; 71.7% in the assay with DU-145 prostate; -46.6% (active) in the assay with K-562 leukemia. Moreover, the growth is -78.2% (active) with MALME-3M melanoma; 67.1% with MDA-MB-231 breast; 95.5% with RXF 393 renal; 81% with SF-268 CNS; 91.8% in the assay with SF-295 CNS; 89% with SF-539 CNS. In addition, the growth is 87% with UACC-257 melanoma and -11.7% (active) in the assay with M14 melanoma.
Turning to `COc1ccc(-c2cc(-c3ccc(Nc4nc(Nc5ccc(Cl)cc5)nc(Nc5ccc(Cl)cc5)n4)cc3)nc(N)c2C#N)cc1`, the growth in the assay with NCI-H23 lung was 30%; in the assay with NCI-H226 lung, 9.85% (active); in the assay on NCI-H322M lung it was 113%; with HOP-62 NSCLC it was 86.8%; in the assay with NCI-H460 lung, 57.6%; in the assay on HOP-92 NSCLC, -53.8% (active). For the same molecule, the growth in the assay with NCI-H522 lung was 83.4%; with A549/ATCC NSCLC it was 37%; with 786-0 renal it was 41.6%; in the assay with COLO 205 colon, 5.26% (active); with DU-145 prostate, 37.7%; in the assay with K-562 leukemia, 30.1%. The growth in the assay on MALME-3M melanoma is -70.3% (active); in the assay on MDA-MB-231 breast, -30.7% (active); in the assay with RXF 393 renal it was -32.5% (active); in the assay on SF-268 CNS it was 59%; with SF-295 CNS it was 415%; with SF-539 CNS, -48.7% (active). Also, the growth with UACC-257 melanoma is -13.2% (active); with M14 melanoma, 24.9%.
Turning to `COC(=O)[C@]12CC[C@@H](C)[C@H](C)[C@@H]1C1=CC[C@@H]3[C@@]4(C)C(C=O)=C[C@@](C)(COC(=O)c5ccco5)[C@@H]4C(=O)C[C@@]3(C)[C@]1(C)CC2`, the growth in the assay with NCI-H23 lung was 26.3%; with NCI-H226 lung, 22.5%; with NCI-H322M lung, 69.6%; in the assay with HOP-62 NSCLC, 31.6%; in the assay on NCI-H460 lung it was 18.1%; with HOP-92 NSCLC, 31.8%. In addition, the growth is 10.7% in the assay on NCI-H522 lung; 10.1% in the assay on A549/ATCC NSCLC; 43.4% with 786-0 renal; -59.5% (active) with COLO 205 colon; 42% with DU-145 prostate; 22.7% in the assay on K-562 leukemia. Besides, the growth in the assay on MALME-3M melanoma is -17% (active); in the assay on MDA-MB-231 breast it was 39.4%; with RXF 393 renal, 47.6%; in the assay on SF-268 CNS it was 44.9%; with SF-295 CNS it was 34.4%; with SF-539 CNS it was 57.7%. The growth in the assay on UACC-257 melanoma is -38.9% (active); with M14 melanoma, 6.34% (active).
Regarding `CC(C)(C)c1ccc(/C=C/C(=O)Nc2ccc(O)cc2)cc1`, the growth with NCI-H23 lung is 80.9%; with NCI-H226 lung it was 65%; in the assay with NCI-H322M lung, 78%; with HOP-62 NSCLC it was 52.2%; in the assay on NCI-H460 lung, 46.9%; with HOP-92 NSCLC it was 106%. Moreover, the growth in the assay on NCI-H522 lung is 26.4%; with A549/ATCC NSCLC, 64.6%; in the assay on 786-0 renal, 69.1%; in the assay with COLO 205 colon it was 73.6%; in the assay on DU-145 prostate it was 70.3%; in the assay on K-562 leukemia, 4.2% (active). Also, the growth in the assay on MALME-3M melanoma is 67%; with MDA-MB-231 breast, 53%; with RXF 393 renal, 90.9%; in the assay on SF-268 CNS it was 59.7%; with SF-295 CNS, 79.5%; in the assay on SF-539 CNS, 40.6%. For the same molecule, the growth was 64.9% in the assay on UACC-257 melanoma and 28.4% with M14 melanoma.
With `c1cc2ccc3cc2cc1CNCCOCCNCc1ccc2ccc(cc2c1)CNCCOCCNC3`, the growth with NCI-H23 lung is -52.6% (active); in the assay on NCI-H226 lung, -29.4% (active); in the assay on NCI-H322M lung, -10.7% (active); with HOP-62 NSCLC it was -10.2% (active); in the assay with NCI-H460 lung, -9.48% (active); in the assay on HOP-92 NSCLC, -31.5% (active). Further, the growth with NCI-H522 lung is -61.6% (active); in the assay with A549/ATCC NSCLC it was 0.178% (active); with 786-0 renal, 43.5%; in the assay with COLO 205 colon it was -53.2% (active); with DU-145 prostate, -29.3% (active); in the assay on K-562 leukemia, 6.81% (active). Moreover, the growth is -64.5% (active) with MALME-3M melanoma; -53.8% (active) in the assay on MDA-MB-231 breast; -40.1% (active) in the assay on RXF 393 renal; -55.5% (active) in the assay on SF-268 CNS; 14.5% in the assay on SF-295 CNS; -53.4% (active) with SF-539 CNS. Moreover, the growth was 25.5% in the assay with UACC-257 melanoma and 89.6% in the assay on M14 melanoma.
